According to PubChem BioAssay AID431 (Sanford-Burnham Center for Chemical Genomics, 2006):
About 1,100 (1.7%) of roughly 63,000 compounds were called active. The entries come from a sample that favours actives as a whole. Potency and affinity values are given separately. Values without a mark were called inactive.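 Rule for the calls: active = compounds whose percent cytotoxicity in the single-dose primary screen, scaled between solvent and toxic-drug controls, exceeds 50; inactive = the rest.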

experiment: cytotoxicity in KRAS-transformed pancreatic duct cells, primary screen, cell-based, fluorescence, HTS (AID 431); settings: HPDE-C7K KRASV12 cells, Alamar Blue viability, 48 h; at 10 µM; hits give high values;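 note: 0% = DMSO solvent wells and 100% = doxorubicin-treated wells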

Q: With `Cc1ccc(C2CC(=O)NC(SCc3ccccc3)=C2C#N)o1` (stereo not given) as the molecule, how does the cytotoxicity read?
A: 9%

Q: Which cytotoxicity does the source give for `COc1ccccc1NC(=O)N1CCCC1C(=O)Nc1nnc(C(C)C)s1` (stereo not given) here?
A: 4.6%

Q: For `CCOC(=O)c1sc(NC(=O)c2ccc(CC)s2)nc1C`, which cytotoxicity is on record?
A: 4.6%

Q: Which cytotoxicity does the source give for `Brc1ccc(C2=Nn3c(nnc3-c3n[nH]c4c3CCC4)SC2)cc1` here?
A: 53.5% (active)

Q: For `CN(C)c1nc(N)nc(CSc2nnnn2C)n1`, which cytotoxicity is on record?
A: 8.9%

Q: With `O=C(NCCN1C(=O)C2C3C=CC(C3)C2C1=O)Nc1ccc(Br)cc1` (stereo not given) as the molecule, how does the cytotoxicity read?
A: 8.1%

Q: With `COc1ccc(OC)c(C2C(C(C)=O)=C(O)C(=O)N2CCN2CCOCC2)c1` (stereo not given) as the molecule, how does the cytotoxicity read?
A: 3.1%

Q: Which cytotoxicity does the source give for `CC(C)c1nc2sc3c(NCc4ccco4)ncnc3c2c2c1COC(C)(C)C2` here?
A: -13.3%

Q: With `C=CCn1c(SCC(=O)Nc2ccc(C(=O)OCC)cc2)nnc1-c1cccs1` as the molecule, how does the cytotoxicity read?
A: -6.9%

Q: With `COc1ccc(/C(O)=C2\C(=O)C(=O)N(c3cc(C)on3)C2c2ccccc2OC)cc1` (stereo not given) as the molecule, how does the cytotoxicity read?
A: 9.4%

Q: With `Cc1ccc(Cl)cc1N1CCN(S(=O)(=O)c2cccc(S(=O)(=O)N3CCCC3)c2)CC1` as the molecule, how does the cytotoxicity read?
A: 0.2%

Q: With `CCc1nnc(NC(=O)c2cnccn2)s1` as the molecule, how does the cytotoxicity read?
A: -15.3%

Q: For `COC(=O)c1sc(NC(=O)COc2ccccc2OC)nc1C`, which cytotoxicity is on record?
A: -10.6%

Q: Which cytotoxicity does the source give for `Cc1ccc(C(C)C)c(OCc2nnc3n2CCCCC3)c1` here?
A: -8.3%

Q: For `O=C(NCc1ccco1)c1cc2ccccc2o1`, which cytotoxicity is on record?
A: 7.8%

Q: Which cytotoxicity does the source give for `CCOc1ccc(C(=O)NCc2cccnc2)cc1` here?
A: 0.5%

Q: For `COc1ccc2[nH]c3c(N4CCN(Cc5ccc6c(c5)OCO6)CC4)ncnc3c2c1`, which cytotoxicity is on record?
A: 53.7% (active)

Q: With `Cc1cc(C)c2nc(-c3ccccn3)cc(C(=O)Nc3cc(C)on3)c2c1` as the molecule, how does the cytotoxicity read?
A: 8.1%

Q: With `COc1ccc(N(Cc2cc3ccccc3[nH]c2=O)C(=O)C2CCCO2)cc1` (stereo not given) as the molecule, how does the cytotoxicity read?
A: 14.6%

Q: Which cytotoxicity does the source give for `CCCCN(C)S(=O)(=O)c1ccc(C(=O)Nc2nnc(CSC)o2)cc1` here?
A: -2%

Q: Which cytotoxicity does the source give for `Cc1ccc(C(=O)CSC2=C(C#N)C(c3ccco3)CC(=O)N2)c(C)c1` (stereo not given) here?
A: 5%

Q: With `CC(=O)c1c(C)[nH]c(C(=O)OCC(=O)Nc2cc(C(F)(F)F)ccc2N2CCOCC2)c1C` as the molecule, how does the cytotoxicity read?
A: 14.5%

Q: With `CC(=O)C1=C(O)C(=O)N(Cc2ccco2)C1c1ccc(F)cc1` (stereo not given) as the molecule, how does the cytotoxicity read?
A: 8.7%

Q: Which cytotoxicity does the source give for `COCCCN1C(=O)c2[nH]nc(-c3ccccc3O)c2C1c1ccc(Cl)cc1` (stereo not given) here?
A: 62.9% (active)

Q: Which cytotoxicity does the source give for `O=C(O)c1ccc2c3c(ncnc13)-c1ccccc1C2=O` here?
A: 75.9% (active)

Q: For `Cc1ccc(/C(O)=C2\C(=O)C(=O)N(c3cc(C)on3)C2c2cccc(Br)c2)cc1` (stereo not given), which cytotoxicity is on record?
A: 48.2%

Q: With `Cc1nnc2n1NC(c1ccc(Cl)cc1)C(C(=O)N1CCC(C)CC1)S2` (stereo not given) as the molecule, how does the cytotoxicity read?
A: -14.7%

Q: Which cytotoxicity does the source give for `CCCCCCc1cc2cc(C(=O)NC)c(=N)oc2cc1O` here?
A: 30.5%

Q: For `O=C(COc1ccccc1)NCCSc1ccccc1`, which cytotoxicity is on record?
A: 0%

Q: Which cytotoxicity does the source give for `O=C(NC1CCCC1)c1sc(=S)n2c1[nH]c(=O)c1ccccc12` here?
A: 68.9% (active)

Q: For `Cc1cc(NC(=O)c2cc3n(n2)C(C(F)(F)F)CC(c2ccc(Cl)c(Cl)c2)N3)no1` (stereo not given), which cytotoxicity is on record?
A: 14.7%

Q: With `CN1C(=O)CC(N2CCN(CC(=O)N3CCCC3)CC2)C1=O` (stereo not given) as the molecule, how does the cytotoxicity read?
A: -1.8%

Q: Which cytotoxicity does the source give for `O=C(CCN1CCc2ccccc21)c1ccc2c(c1)OCCO2` here?
A: 4.4%

Q: For `COc1ccc(-c2nnc3n2-c2ccccc2SC3)cc1OC`, which cytotoxicity is on record?
A: 0%

Q: With `CCOC(=O)CSC1=C(C#N)C(c2ccc(C)o2)CC(=O)N1` (stereo not given) as the molecule, how does the cytotoxicity read?
A: 67.9% (active)

Q: With `COc1ccc(N2CCN(CCCNC(=O)CCCn3c(=O)[nH]c4ccsc4c3=O)CC2)cc1` as the molecule, how does the cytotoxicity read?
A: 10.4%

Q: With `COCCn1c(N)c(C(=O)NCC2CCCO2)c2nc3ccccc3nc21` (stereo not given) as the molecule, how does the cytotoxicity read?
A: 15.6%

Q: With `O=C(Nc1ccc2c(c1)OCO2)C(c1ccc(Cl)cc1)N1CCC2(CC1)OCCO2` (stereo not given) as the molecule, how does the cytotoxicity read?
A: 5.8%

Q: For `C/C=C/Cn1c(SCc2ccc(Cl)cc2)nc2c1c(=O)[nH]c(=O)n2C`, which cytotoxicity is on record?
A: 8.2%

Q: For `COC(=O)[C@@H](NC(=O)Nc1ccccc1F)C(C)C`, which cytotoxicity is on record?
A: 1.9%

Q: With `C=CCSC1=N/C(=C\C=C\c2ccco2)C(=O)S1` as the molecule, how does the cytotoxicity read?
A: 33.1%

Q: With `O=C(Cc1cccs1)Nc1ccc(C(=O)O)cc1` as the molecule, how does the cytotoxicity read?
A: -2.8%

Q: Which cytotoxicity does the source give for `c1cncc(C(c2nnnn2C2CCCC2)N2CCCC2)c1` (stereo not given) here?
A: 6%

Q: Which cytotoxicity does the source give for `Cn1c(SCC(=O)NC(C)(C)C)nnc1-c1ccc(C(C)(C)C)cc1` here?
A: 8.1%

Q: For `Cc1n[nH]c(C)c1Cc1ccc(C(=O)O)cc1`, which cytotoxicity is on record?
A: -13.2%

Q: For `C=C(c1ccc(O)cc1)c1ccc(O)cc1`, which cytotoxicity is on record?
A: 12.5%

Q: For `CC1CC(C)CN(Cc2nc(N)nc(Nc3ccc4ccccc4c3)n2)C1` (stereo not given), which cytotoxicity is on record?
A: 58.4% (active)

Q: For `O=C(Nc1cc(C(=O)N2CCOCC2)ccc1N1CCCC1)c1cccs1`, which cytotoxicity is on record?
A: -2.1%

Q: Which cytotoxicity does the source give for `Cc1ccc(-c2nn(C)c(=O)c3ccccc23)cc1CNC(=O)CN1CCOCC1` here?
A: 4.3%

Q: Which cytotoxicity does the source give for `COc1cc(NS(=O)(=O)c2cc(C)ccc2OC)c(OC)cc1Cl` here?
A: 4%

Q: For `CS(=O)(=O)N1CCCC(c2nc(-c3ccc(S(=O)(=O)NCc4ccccc4)cc3)no2)C1` (stereo not given), which cytotoxicity is on record?
A: -5.6%

Q: For `Nc1nc(NC(=O)c2cccnc2)nn1-c1ccccc1`, which cytotoxicity is on record?
A: 0.1%

Q: With `Cc1ccnc(N(C(=O)c2cccs2)C(=O)c2cccs2)c1` as the molecule, how does the cytotoxicity read?
A: -0.7%

Q: For `O=C(CN(Cc1ccco1)C(=O)CNS(=O)(=O)c1ccc(Cl)cc1)NCc1ccc(F)cc1`, which cytotoxicity is on record?
A: 77.7% (active)

Q: Which cytotoxicity does the source give for `CC(C)CNS(=O)(=O)c1ccc(CCC(=O)N2CCN(Cc3ccccc3)CC2)cc1` here?
A: -1.6%

Q: With `CN(C)C=Nc1ncc2c([nH]c3ccccc32)c1C#N` as the molecule, how does the cytotoxicity read?
A: 19.8%

Q: With `COc1ccc(NS(=O)(=O)c2ccc(NS(C)(=O)=O)cc2)cc1` as the molecule, how does the cytotoxicity read?
A: -20.7%

Q: Which cytotoxicity does the source give for `CCOC(=O)c1ccc(-n2[nH]c(-c3ccccc3)cc2=O)cc1` here?
A: 58.5% (active)

Q: With `Oc1ccccc1-c1nc(NCC2CCCO2)c2ccccc2n1` (stereo not given) as the molecule, how does the cytotoxicity read?
A: 50.1% (active)

Q: With `Brc1ccc(-c2nc(-c3ccncc3)no2)o1` as the molecule, how does the cytotoxicity read?
A: 0.3%

Q: For `CN1CCN(C2=C(Cl)C(=O)N(C3CCCCC3)C2=O)CC1`, which cytotoxicity is on record?
A: 3%

Q: With `Cc1nc(SCC(=O)CC(=O)OC(C)C)c(C#N)c(C)c1C` as the molecule, how does the cytotoxicity read?
A: -4.4%

Q: Which cytotoxicity does the source give for `COc1ccccc1-n1c(=O)oc2ccc(Cl)cc2c1=O` here?
A: 53.6% (active)

Q: For `CC(=O)c1sc(NC(=O)c2ccc(Cn3cc(Br)cn3)o2)nc1C`, which cytotoxicity is on record?
A: 1.1%

Q: With `O=C(COc1cccc2cccnc12)Nc1nccs1` as the molecule, how does the cytotoxicity read?
A: 8.2%

Q: Which cytotoxicity does the source give for `O=CNC1CCCc2c1[nH]c1ccc(Cl)cc21` (stereo not given) here?
A: 12.8%

Q: With `COC(=O)c1ccsc1NC(=O)CN1C(=O)CCC1=O` as the molecule, how does the cytotoxicity read?
A: -1.3%

Q: Which cytotoxicity does the source give for `CCOc1ccc(S(=O)(=O)Nc2cccc(Cl)c2)cc1` here?
A: 65% (active)

Q: With `O=C(Nc1cccc2ccccc12)N1CCN(c2ccccc2)CC1` as the molecule, how does the cytotoxicity read?
A: 10.4%

Q: With `CCOC(=O)C(Cc1ccccc1)NC(=O)CCc1c(C)nc2ncnn2c1C` (stereo not given) as the molecule, how does the cytotoxicity read?
A: -0.7%

Q: For `Cc1cc(O)c(-c2n[nH]c3c2C(c2cccc(O)c2)N(Cc2cccnc2)C3=O)cc1Cl` (stereo not given), which cytotoxicity is on record?
A: 9.3%

Q: For `O=S1(=O)CC(O)C(N2CCC(c3ccccc3)CC2)C1` (stereo not given), which cytotoxicity is on record?
A: -1.5%

Q: Which cytotoxicity does the source give for `COc1cc(C2=NOC(C(=O)NCc3ccco3)C2)cc(OC)c1OC` (stereo not given) here?
A: 10.5%

Q: With `CC1CCN(c2nc3c(c(=O)n(C)c(=O)n3C)n2CCSc2nc3ccccc3s2)CC1` as the molecule, how does the cytotoxicity read?
A: -22%

Q: Which cytotoxicity does the source give for `CCCCOc1ccc(C(=O)OC2CC(C)N(C)CC2C)cc1` (stereo not given) here?
A: 81.6% (active)

Q: With `COc1ccc(-c2ccc(SCC(=O)N3CCOCC3)nn2)cc1` as the molecule, how does the cytotoxicity read?
A: -3.5%

Q: Which cytotoxicity does the source give for `COc1cccc(CNc2nc3ccccc3n2CCN2CCCCC2)c1` here?
A: -17.7%

Q: Which cytotoxicity does the source give for `Cc1c(Cl)cccc1NC(=O)CSCc1cc(=O)[nH][nH]1` here?
A: -8.5%

Q: For `CCN(CC)CCNc1nc2c(c(=O)[nH]c(=O)n2C)n1CC(O)COc1ccc(Cl)cc1Cl` (stereo not given), which cytotoxicity is on record?
A: 10.6%

Q: For `CCOC(=O)C1=C(N)n2c(s/c(=C\c3cccnc3)c2=O)=C(C(=O)OC)C1c1cccnc1` (stereo not given), which cytotoxicity is on record?
A: -15.5%

Q: Which cytotoxicity does the source give for `O=C(COC(=O)c1cc(S(=O)(=O)N2CCOCC2)ccc1O)NCC1CCCO1` (stereo not given) here?
A: 55.2% (active)

Q: For `Cc1ccc(C2C=C(c3ccccc3OC(F)F)Nc3ncnn32)cc1` (stereo not given), which cytotoxicity is on record?
A: -1.8%

Q: Which cytotoxicity does the source give for `CCOC(=O)c1ccccc1NC(=O)COC` here?
A: -2.8%

Q: With `O=C1CCN(Cc2nnnn2CC2CCCO2)c2ccccc2N1` (stereo not given) as the molecule, how does the cytotoxicity read?
A: -13.4%

Q: With `COc1cccc(C(=O)Nc2nnc(-c3ccc(Cl)cc3)o2)c1` as the molecule, how does the cytotoxicity read?
A: 85% (active)

Q: Which cytotoxicity does the source give for `CCOc1ccc(-c2nn3c(-c4ccc(F)cc4)nnc3s2)cc1` here?
A: 9.9%

Q: With `CCNc1sc(C(=O)c2cccs2)c(N)c1C#N` as the molecule, how does the cytotoxicity read?
A: -11.8%

Q: With `CN(C)CC(=O)c1ccc(-c2ccccc2)cc1` as the molecule, how does the cytotoxicity read?
A: -1.7%

Q: For `O=C(Nc1ccccc1C(=O)N1CCN(Cc2ccccc2)CC1)c1ccccn1`, which cytotoxicity is on record?
A: 8.7%

Q: For `COc1ccc(-c2nc3cc(NC(=O)c4ccc5c(c4)OCO5)ccc3o2)cc1`, which cytotoxicity is on record?
A: -6.9%
